A selection: hits, their analogues and other compounds. The true share with any hit is near 19%.
KB-V1 cytotox: kills drug-selected multidrug resistant KB-V1 cells; KB-V1 MDR cells viability, CellTiter-Glo, 72 h; Potency, µM (doses to about 46.1 µM), actives largely listed as cytotoxic; actives 3.4% (n = 400,000); AID 1347076; note: nearly all actives have a fitted effect of over 60% in size
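Readout: CellTiter-Glo luminescence, 10 min after addition. Cells: KB-V1 MDR subline, 72 h at 37 degrees C with compound. Analysis: corrected, normalized data fitted to concentration-effect curves.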
HT1080 IDH1KD tx: kills HT-1080 cells with IDH1 knockdown; AID 686971; Potency, µM (doses to about 46.1 µM), actives largely listed as cytotoxic; HT-1080 IDH1 knockdown viability, ATP luminescence, 48 h; actives 2% (n = 360,000)
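Assay cells: HT-1080 with IDH1 knockdown, 750 per well, RPMI/5% FBS. Exposure: 48 h at 37 °C following 2 h pre-incubation. Read: CellTiter-Glo luminescence; fitted concentration-response, curve class assigned.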
TDP1 cell CPT: growth inhibition of DT40 Tdp1-/-;hTDP1 cells with camptothecin (screen for TDP1 inhibitors) | Potency, µM (highest dose often 46.2 µM), usual class: inhibitors | actives 12% (n = 420,000) | chicken DT40 Tdp1-/-;hTDP1 cells + 20 nM CPT, ATP luminescence, 48 h; note: nearly all actives have a fitted effect of over 55% in size
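Chicken DT40 Tdp1-/- cells complemented with human TDP1, 400 cells/well, exposed to compounds plus 20 nM camptothecin for at least 48 h at 37 C; viability read as ATP content by CellTiter-Glo luminescence.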
KB-3-1 tox: kills parental KB-3-1 adenocarcinoma cells. KB-3-1 viability, CellTiter-Glo ATP luminescence, 72 h. Potency, µM (titrated, usually from 46.1 µM), usual class: cytotoxic. actives 1.4% (n = 400,000). AID 1347075; note: nearly all actives have a fitted effect of over 60% in size
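Viability of parental KB-3-1 cells, measured by CellTiter-Glo luminescence, followed a 72 h incubation at 37 °C with pinned compounds in phenol-red-free DMEM containing 10% FBS.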
TDP1 cell noCPT: qHTS for Inhibitors of human tyrosyl-DNA phosphodiesterase 1 (TDP1): qHTS in cells in absence of CPT; DT40 Tdp1-/- hTDP1 cells, no CPT, ATP luminescence, 48 h; actives 15% (n = 420,000); Potency, µM (top dose mostly 46.2 µM), hits mostly inhibitors; AID 686978, 2013; note: nearly all actives have a fitted effect of over 55% in size
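Seeded 400 DT40-hTDP1 cells/well (vehicle DMSO, no 20 nM CPT); pinned compounds; ≥48 hr at 37 °C; CellTiter-Glo luminescence as viability measure.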
HT1080-NT tox: kills 2HG-producing HT-1080-NT fibrosarcoma cells | HT-1080-NT fibrosarcoma viability, CellTiter-Glo ATP luminescence, 48 h | Potency, µM (highest dose often 46.1 µM), usual class: cytotoxic | actives 1.6% (n = 360,000) | AID 686970;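 note: NT is the 2HG producing partner of a matched IDH1 knockdown line; nearly all actives have a fitted effect of over 55% in size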
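Read-out is CellTiter-Glo luminescence after 10 minutes at room temperature, following 48 hours' compound treatment of HT-1080-NT cells (750 cells/well, RPMI, 5% FBS, 37 degrees C).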
Of the large screens only hits and unclear results are named; the others gave an inactive call. Calls come from the whole dose curve; as a rule, active = well fitted curve in the direction sought with a large enough effect; inconclusive = small, poorly fitted or top-dose-only effect, or another doubt; inactive = no such curve, though single readings can be large; an effect the other way counts as inactive or inconclusive.

CCC(=O)N1c2ccccc2CC1C(=O)NCCN1CCN(c2cccc(C)c2C)CC1 (configuration not stated)	TDP1 cell CPT 23.1µM, TDP1 cell noCPT inconclusive (no result: HT1080 IDH1KD tx, HT1080-NT tox)
CC(=O)c1cccc(NS(=O)(=O)N2CCOCC2)c1	none
O=C(NCC1CCCO1)c1cc2ccccc2[nH]1 (configuration not stated)	TDP1 cell noCPT inconclusive
c1ccc2c(c1)CCCN2	none (no result: HT1080 IDH1KD tx, HT1080-NT tox)
CCN(Cc1ccccc1)S(=O)(=O)c1ccc2c(c1)CC(C)N2C(=O)C1CCC1 (configuration not stated)	KB-V1 cytotox inconclusive, TDP1 cell CPT inconclusive, KB-3-1 tox inconclusive, TDP1 cell noCPT 18.4µM (no result: HT1080 IDH1KD tx, HT1080-NT tox)
COc1ccc2c(-c3ccccc3)cc(SCC(N)=O)nc2c1	HT1080 IDH1KD tx inconclusive, TDP1 cell noCPT 21µM, HT1080-NT tox inconclusive
CCC(CC)C(=O)N(C)c1c(C)nc2c(OCc3ccccc3C(=O)OC)cccn12	TDP1 cell CPT inconclusive, TDP1 cell noCPT 16µM
CCn1nc(C)c(CN2Cc3ccccc3OC(c3ccccc3OC)C2)c1C (configuration not stated)	TDP1 cell noCPT inconclusive (no result: KB-V1 cytotox, HT1080 IDH1KD tx, KB-3-1 tox, HT1080-NT tox)
COC(=O)[C@]12CCCCC=C1N(CCC1=CCCCC1)C(=O)[C@H](CC(=O)NCCC(C)C)C2	HT1080 IDH1KD tx inconclusive, TDP1 cell CPT inconclusive, KB-3-1 tox inconclusive, TDP1 cell noCPT inconclusive, HT1080-NT tox inconclusive
O=C(O)C1CCN(c2ccc(Cl)nn2)CC1	none
O=C(CCCn1c(=S)[nH]c2ccccc2c1=O)N1CCN(c2cccc(Cl)c2)CC1	TDP1 cell CPT 16µM, TDP1 cell noCPT 18µM
CCOc1ccc(CCN2C(=O)C(=O)N([C@@H](Cc3ccccc3)CN3CCC[C@H]3CN3C(=O)C(=O)NC[C@@H]3Cc3ccc(O)cc3)C[C@@H]2CC(C)C)cc1	HT1080 IDH1KD tx inconclusive, TDP1 cell CPT inconclusive, TDP1 cell noCPT inconclusive, HT1080-NT tox inconclusive
Cc1ccc(N2C(=O)C(CC(=O)Nc3ccccc3)N(CCC3=CCCCC3)C2=O)cc1 (configuration not stated)	TDP1 cell CPT 16µM, TDP1 cell noCPT 21µM (no result: HT1080 IDH1KD tx, HT1080-NT tox)
CC1Cc2ccccc2N1C(=O)Cn1cnc2c1c(=O)n(C)c(=O)n2C (configuration not stated)	KB-V1 cytotox inconclusive, TDP1 cell CPT inconclusive, TDP1 cell noCPT 23µM
COc1ccc(-n2c(=O)c(-c3cccc(F)c3)nc3cncnc32)cc1	none (no result: KB-V1 cytotox, HT1080 IDH1KD tx, KB-3-1 tox, HT1080-NT tox)
CC(=O)Nc1cc(-c2cccc(C(=O)N(C)C)c2)cn2c(-c3ccc(C(C)=O)cc3)cnc12	TDP1 cell CPT 16µM, TDP1 cell noCPT 12µM
CCCn1c(SCC(=O)c2[nH]c(C)c(C(C)=O)c2C)n[nH]c1=O	none
COc1cc(/C=N/O)cc(Br)c1OC	none
CC(=O)N(C)c1ccc(N=Nc2ccc3ncccc3c2)cc1	KB-V1 cytotox inconclusive, TDP1 cell CPT inconclusive, TDP1 cell noCPT 15µM
CSc1nc2ccsc2c(=O)n1-c1ccccn1	none

Source: PubChem
